# Source: PubChem BioAssay AID1159580 (chemical genetic matrix, 2015)
# Where “and” joins values, the source holds several entries; their conditions need not be identical. Identical values can stand only once. Hit rate of the full screen: of about 5,500 compounds, about 2,000 (36%) were called active. Another 18% or so got no clear call; they are omitted. Cut-off read from the data, not from the text of the source: active = normalized growth mostly below about 0.91 (no sharp cut-off); inconclusive = no clear call, values can overlap the other calls; inactive = mostly above about 0.92. This is one part of the list.
# Experiment: chemical genetic growth profiling, strain panel (AID 1159580);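 note: tested at 20 µM; growth read once vehicle control cultures reached saturation at 30 °C; 1 = growth at the plate median or of vehicle wells; lower values mean less growth of the strain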
# Settings: S. cerevisiae deletion strains, growth OD
structure (smiles),measurement,setting,value
CC(=O)O[C@@H]1C[C@@]2(C)[C@H](c3ccoc3)C[C@H]3O[C@]32[C@]2(C)C(=O)C(O)=C3C(C)(C)C(=O)C=C[C@]3(C)C12 (some centres not stated),normalized growth,"locus YAL021C, strain ccr4, stronger effect = lower value",0.983 (inactive)
same,normalized growth,"locus YAL026C, strain drs2, stronger effect = lower value",0.892 (active)
same,normalized growth,"locus YAL030W, strain snc1, stronger effect = lower value",0.968 (inactive)
same,normalized growth,"locus YBL061C, strain skt5, stronger effect = lower value",0.953 (inactive)
same,normalized growth,"locus YBR009C, strain hhf1, stronger effect = lower value",0.867 (active)
same,normalized growth,"locus YBR021W, strain FUR4, stronger effect = lower value",1.05 (inactive)
same,normalized growth,"locus YBR023C, strain chs3, stronger effect = lower value",0.947 (inactive)
same,normalized growth,"locus YBR171W, strain sec66, stronger effect = lower value",0.929 (inactive)
same,normalized growth,"locus YBR229C, strain ROT2, stronger effect = lower value",0.927 (inactive)
same,normalized growth,"locus YBR231C, strain swc5, stronger effect = lower value",0.94 (inactive)
same,normalized growth,"locus YBR279W, strain paf1, stronger effect = lower value",0.97 (inactive)
same,normalized growth,"locus YCL011C, strain gbp2, stronger effect = lower value",0.88 (active)
same,normalized growth,"locus YCL016C, strain dcc1, stronger effect = lower value",0.969 (inactive)
same,normalized growth,"locus YCL029C, strain bik1, stronger effect = lower value",0.907 (active)
same,normalized growth,"locus YCL061C, strain MRC1, stronger effect = lower value",0.96 (inactive)
same,normalized growth,"locus YCL069W, strain vba3, stronger effect = lower value",0.956 (inactive)
same,normalized growth,"locus YCR088W, strain abp1, stronger effect = lower value",0.951 (inactive)
same,normalized growth,"locus YDL005C, strain med2, stronger effect = lower value",0.958 (inactive)
same,normalized growth,"locus YDL035C, strain GPR1, stronger effect = lower value",0.914 (inactive)
same,normalized growth,"locus YDL040C, strain nat1, stronger effect = lower value",0.953 (inactive)
same,normalized growth,"locus YDL074C, strain BRE1, stronger effect = lower value",0.754 (active)
same,normalized growth,"locus YDL101C, strain DUN1, stronger effect = lower value",0.933 (inactive)
same,normalized growth,"locus YDL134C, strain PPH21, stronger effect = lower value",0.921 (inactive)
same,normalized growth,"locus YDL185W, strain tfp1, stronger effect = lower value",0.931 (inactive)
same,normalized growth,"locus YDL192W, strain arf1, stronger effect = lower value",0.822 (active)
same,normalized growth,"locus YDR001C, strain nth1, stronger effect = lower value",0.968 (inactive)
same,normalized growth,"locus YDR069C, strain doa4, stronger effect = lower value",0.942 (inactive)
same,normalized growth,"locus YDR101C, strain arx1, stronger effect = lower value",0.908 (active)
same,normalized growth,"locus YDR137W, strain rgp1, stronger effect = lower value",0.639 (active)
same,normalized growth,"locus YDR150W, strain NUM1, stronger effect = lower value",0.969 (inactive)
same,normalized growth,"locus YDR159W, strain sac3, stronger effect = lower value",0.777 (active)
same,normalized growth,"locus YDR162C, strain NBP2, stronger effect = lower value",0.658 (active)
same,normalized growth,"locus YDR195W, strain ref2",1.04 (inactive)
same,normalized growth,"locus YDR297W, strain sur2, stronger effect = lower value",0.954 (inactive)
same,normalized growth,"locus YDR318W, strain mcm21, stronger effect = lower value",0.844 (active)
same,normalized growth,"locus YDR334W, strain swr1, stronger effect = lower value",0.963 (inactive)
same,normalized growth,"locus YDR335W, strain msn5, stronger effect = lower value",0.969 (inactive)
same,normalized growth,"locus YDR388W, stronger effect = lower value",0.951 (inactive)
same,normalized growth,"locus YDR392W, strain spt3, stronger effect = lower value",0.326 (active)
same,normalized growth,"locus YDR502C, strain sam2, stronger effect = lower value",0.896 (active)
same,normalized growth,"locus YEL003W, strain gim4, stronger effect = lower value",0.927 (inactive)
same,normalized growth,"locus YEL037C, strain rad23, stronger effect = lower value",0.961 (inactive)
same,normalized growth,"locus YEL061C, strain CIN8 (second series), stronger effect = lower value",0.955 (inactive)
same,normalized growth,"locus YEL061C, strain CIN8, stronger effect = lower value",0.965 (inactive)
same,normalized growth,"locus YER015W, strain faa2, stronger effect = lower value",0.966 (inactive)
same,normalized growth,"locus YER016W, strain bim1, stronger effect = lower value",0.953 (inactive)
same,normalized growth,"locus YER110C, stronger effect = lower value",0.953 (inactive)
same,normalized growth,"locus YER111C, strain swi4, stronger effect = lower value",0.94 (inactive)
same,normalized growth,"locus YER155C, strain BEM2 (second series), stronger effect = lower value",0.826 (active)
same,normalized growth,"locus YER155C, strain BEM2, stronger effect = lower value",0.902 (active)
same,normalized growth,"locus YER167W, strain BCK2, stronger effect = lower value",0.896 (active)
same,normalized growth,"locus YFR010W, strain ubp6, stronger effect = lower value",0.955 (inactive)
same,normalized growth,"locus YGL078C, strain dbp3, stronger effect = lower value",0.975 (inactive)
same,normalized growth,"locus YGL086W, strain mad1, stronger effect = lower value",0.839 (active)
same,normalized growth,"locus YGL167C, strain pmr1, stronger effect = lower value",0.957 (inactive)
same,normalized growth,"locus YGL173C, strain kem1, stronger effect = lower value",0.924 (inactive)
same,normalized growth,"locus YGL227W, strain vid30, stronger effect = lower value",0.964 (inactive)
same,normalized growth,"locus YGL240W, strain doc1, stronger effect = lower value",0.94 (inactive)
same,normalized growth,"locus YGL248W, strain PDE1, stronger effect = lower value",0.933 (inactive)
same,normalized growth,"locus YGL253W, strain hxk2, stronger effect = lower value",0.866 (active)
same,normalized growth,"locus YGR078C, strain PAC10, stronger effect = lower value",0.844 (active)
same,normalized growth,"locus YGR135W, strain pre9, stronger effect = lower value",0.954 (inactive)
same,normalized growth,"locus YGR229C, strain SMI1, stronger effect = lower value",0.787 (active)
same,normalized growth,"locus YGR252W, strain gcn5, stronger effect = lower value",0.74 (active)
same,normalized growth,"locus YHR013C, strain ard1, stronger effect = lower value",0.853 (inactive)
same,normalized growth,"locus YHR027C, strain rpn1, stronger effect = lower value",0.965 (inactive)
same,normalized growth,"locus YHR030C, strain SLT2, stronger effect = lower value",0.887 (inactive)
same,normalized growth,"locus YHR079C, strain IRE1 (second series), stronger effect = lower value",0.952 (inactive)
same,normalized growth,"locus YHR079C, strain IRE1, stronger effect = lower value",0.926 (inactive)
same,normalized growth,"locus YHR094C, strain hxt1, stronger effect = lower value",0.957 (inactive)
same,normalized growth,"locus YHR129C, strain ARP1, stronger effect = lower value",0.889 (active)
same,normalized growth,"locus YHR142W, strain chs7, stronger effect = lower value",0.861 (active)
same,normalized growth,"locus YHR200W, strain rpn10, stronger effect = lower value",0.943 (inactive)
same,normalized growth,"locus YIL066C, strain RNR3, stronger effect = lower value",0.766 (active)
same,normalized growth,"locus YIL073C, strain SPO22, stronger effect = lower value",0.811 (inactive)
same,normalized growth,"locus YIL125W, strain kgd1, stronger effect = lower value",0.966 (inactive)
same,normalized growth,"locus YIR030C, strain dcg1, stronger effect = lower value",0.959 (inactive)
same,normalized growth,"locus YJL092W, strain hpr5, stronger effect = lower value",0.945 (inactive)
same,normalized growth,"locus YJL095W, strain BCK1 (second series), stronger effect = lower value",0.967 (inactive)
same,normalized growth,"locus YJL095W, strain BCK1, stronger effect = lower value",0.749 (active) and 0.918 (inactive)
same,normalized growth,"locus YJL115W, strain asf1, stronger effect = lower value",0.98 (inactive)
same,normalized growth,"locus YJL129C, strain trk1, stronger effect = lower value",0.822 (active)
same,normalized growth,"locus YJL134W, strain LCB3, stronger effect = lower value",0.958 (inactive)
same,normalized growth,"locus YJL154C, strain vps35, stronger effect = lower value",0.985 (inactive)
same,normalized growth,"locus YJL164C, strain tpk1, stronger effect = lower value",0.927 (inactive)
same,normalized growth,"locus YJL166W, strain qcr8, stronger effect = lower value",0.873 (active)
same,normalized growth,"locus YJL168C, strain set2, stronger effect = lower value",0.961 (inactive)
